Assay outcomes: PubChem, National Center for Advancing Translational Sciences (NCATS)
FLuc modulator – firefly luciferase modulation, counter-screen for miR-21 project | Potency, µM (highest dose often 57.5 µM), actives largely listed as inhibitors | P08659 | 360,000 tested, 6.9% active | purified FLuc, Km substrates, luminescence inhibition | AID 588342; also: nearly all actives have a fitted effect of over 55% in size
Target sequence (P08659 whole entry, looked up): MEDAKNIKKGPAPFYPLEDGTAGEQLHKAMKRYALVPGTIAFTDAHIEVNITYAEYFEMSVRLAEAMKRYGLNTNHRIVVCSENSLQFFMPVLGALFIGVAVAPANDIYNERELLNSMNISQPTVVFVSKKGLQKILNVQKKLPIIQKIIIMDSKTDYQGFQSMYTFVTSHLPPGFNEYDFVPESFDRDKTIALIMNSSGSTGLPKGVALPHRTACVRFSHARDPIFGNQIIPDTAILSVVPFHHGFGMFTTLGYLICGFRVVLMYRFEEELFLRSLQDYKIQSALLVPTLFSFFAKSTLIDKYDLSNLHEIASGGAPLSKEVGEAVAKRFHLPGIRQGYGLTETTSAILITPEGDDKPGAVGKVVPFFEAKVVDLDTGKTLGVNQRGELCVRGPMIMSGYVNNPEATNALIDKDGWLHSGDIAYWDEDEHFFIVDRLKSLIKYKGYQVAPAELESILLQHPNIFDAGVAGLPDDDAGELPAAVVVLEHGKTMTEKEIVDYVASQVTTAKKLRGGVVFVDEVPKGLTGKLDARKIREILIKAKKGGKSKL
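Purified P. pyralis luciferase (10nM final) with 10uM D-luciferin and 10uM ATP (Km levels) in 50mM Tris acetate pH 7.5, 10mM Mg acetate, 0.01% Tween-20, 0.05% BSA; qHTS 6-point titration, ~60 µM downward; luminescence read.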
SMN2 splice up – SMN2 splice variant enhancement. HEK293 SMN2-luciferase splicing reporter, luminescence, 30-36 h. 210,000 tested, 2.8% active. Potency, µM (doses to about 46.1 µM), most hits filed as activators. AID 1458; also: nearly all actives have a fitted effect of over 55% in size
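HEK293 cells carry an SMN2 […]–luciferase reporter in which exon 7 inclusion puts luciferase in frame. Cells were plated 10-12 h before compound addition, then incubated 30-36 h at 37C. ONE-Glo luminescence was read; sodium butyrate at 4.5 mM final served as control.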
Rab9 promoter act – Rab9 promoter activation; Huh7 Rab9 promoter-luciferase reporter, luminescence, 24 h; Potency, µM (series often up to 9.22 µM), usual class: activators; 320,000 tested, 2.8% active; also: nearly all actives have a fitted effect of over 60% in size
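Promoter activation is measured as luciferase luminescence in Huh7 cells stably transfected with a Rab9 promoter–luciferase construct, following 24 h compound exposure at 37 °C and 10 min reagent incubation at ambient temperature.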
ELG1 genotoxic – genotoxicity induction in ELG1-luciferase HEK293T cells; HEK293T ELG1-luciferase reporter, luminescence, 16 h; Potency, µM (top dose mostly 46 µM), actives largely listed as activators; 330,000 tested, 1.3% active; AID 504466; also: nearly all actives have a fitted effect of over 60% in size
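Genotoxic stress is detected as increased luminescence from luciferase-tagged ELG1 in HEK293T cells, measured with ONE-Glo after a 16 hr treatment at 37 °C.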
Luc counter – counter-screen: inhibitors of Kinase-Glo firefly luciferase | Potency, µM (top dose mostly 38.3 µM), usual class: inhibitors | Q27757 | Kinase-Glo luciferase, ATP luminescence, 8 min | 200,000 tested, 0.28% active; also: nearly all actives have a fitted effect of over 60% in size
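Light output from Kinase-Glo luciferase with luciferin and 10 uM ATP in 50 mM imidazole pH 7.2, KCl, MgCl2, Tween 20, BSA; compound pin-delivered, 8-min ambient incubation, then luminescence read.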
NPC1 promoter act – NPC1 promoter activation; Huh7 NPC1 promoter luciferase reporter, 24 h; Potency, µM (highest dose often 9.22 µM), actives largely listed as activators; 320,000 tested, 2.4% active; AID 485313; also: nearly all actives have a fitted effect of over 60% in size
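Stably transfected Huh7 (NPC1 promoter→luciferase), 1500 cells/well in Opti-MEM + 10% FBS, 2 h settle, then compound 24 h at 37 °C. Luminescence after 10 min with Amplite reagent.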
Of the large screens only hits and unclear results are named; the others gave an inactive call; ! = a repeat was not active. Most compounds without a hit are left out; they make up all but 7.5% or so of the library. Calls follow the shape of the dose curve; as a rule, active = well fitted curve in the direction sought with a large enough effect; inconclusive = small, poorly fitted or top-dose-only effect, or another doubt; inactive = no such curve, though single readings can be large; an effect the other way counts as inactive or inconclusive.

COc1cccc(OC)c1C(=O)Nc1ccc(-c2nc3ncccc3o2)cc1	none (no result: Rab9 promoter act, ELG1 genotoxic, Luc counter, NPC1 promoter act)
Cc1cc(C(=O)COC(=O)C(C)NC(N)=O)c(C)n1Cc1ccco1 (stereo not drawn)	FLuc modulator 13µM
Cc1csc2nc(CSc3nc4ccccc4o3)c(Br)n12	FLuc modulator 8.5µM, SMN2 splice up inconclusive, Rab9 promoter act 2.5µM, ELG1 genotoxic 2.9µM, NPC1 promoter act 3.5µM
COc1cc(/C=C2\N=C3CCCCCN3C2=O)ccc1O	FLuc modulator 17µM, SMN2 splice up inconclusive, ELG1 genotoxic inconclusive
O=C(CN1CCN(C(=O)CNC(=O)c2ccc3c(c2)OCO3)CC1)Nc1cccc(F)c1	none (no result: SMN2 splice up, Luc counter)
CC(C)(C)c1ccc(C(=O)Cn2nc(C(=O)O)c3ccccc3c2=O)cc1	FLuc modulator 9.5µM (no result: SMN2 splice up, Luc counter)
O=C(c1ccco1)N1CCN(c2ccc(N3CCCCC3)nn2)CC1	FLuc modulator 23.9µM, Rab9 promoter act 3.16µM, ELG1 genotoxic inconclusive, NPC1 promoter act inconclusive (no result: SMN2 splice up, Luc counter)
Cc1ccc(C2=Nc3ccccc3N(CC(=O)Nc3ccccc3C)C(=O)C2)cc1C	FLuc modulator 11µM (no result: SMN2 splice up, Rab9 promoter act, ELG1 genotoxic, Luc counter, NPC1 promoter act)
Cc1oc2ncn(CC(C)C)c(=O)c2c1C(=O)N(CCN(C)C)Cc1ccccc1	none (no result: SMN2 splice up, Rab9 promoter act, ELG1 genotoxic, Luc counter, NPC1 promoter act)
COc1ccc(-n2nc(C(=O)NCC(=O)N3CCCCC3)c3ccccc3c2=O)cc1	FLuc modulator 3µM (no result: SMN2 splice up, Luc counter)
Cc1cc(C(=O)C(C)Cl)c(C)n1Cc1ccco1 (stereo not drawn)	none
O=C(CN1C=NS(=O)(=O)c2ccccc21)Nc1ccccc1F	none (no result: SMN2 splice up, Rab9 promoter act, ELG1 genotoxic, Luc counter, NPC1 promoter act)
COc1ccc2c(c1)Sc1ccccc1N2	FLuc modulator inconclusive
CCOc1cccc(C(=O)Nc2c(C(=O)c3ccc(OC)cc3)oc3ccccc23)c1	none (no result: Rab9 promoter act, ELG1 genotoxic, Luc counter, NPC1 promoter act)
CCCN1CCCc2cc(CN(CCCN3CCOCC3)C(=O)Nc3ccc(Cl)c(Cl)c3)ccc21	none (no result: SMN2 splice up, Rab9 promoter act, ELG1 genotoxic, Luc counter, NPC1 promoter act)
COc1ccc(/C(N)=N/OC(=O)C2CCCCC2)cc1	FLuc modulator 8.49µM, Rab9 promoter act inconclusive, ELG1 genotoxic 8.2µM, NPC1 promoter act 2.82µM (no result: SMN2 splice up, Luc counter)
O=[N+]([O-])c1cccc(/C=N/N2CCN(c3ccccn3)CC2)c1	FLuc modulator inconclusive, Rab9 promoter act 3.2µM, NPC1 promoter act inconclusive (no result: SMN2 splice up, Luc counter)
COc1ccc(-c2nnc3c4ccccc4c(-c4ccccc4)nn23)cc1	none (no result: Rab9 promoter act, ELG1 genotoxic, Luc counter, NPC1 promoter act)
CCCCOC(=O)NC(NCC(O)c1ccccc1)(C(F)(F)F)C(F)(F)F (stereo not drawn)	none
Cc1ccc(OCc2ccc(C(=O)NN)o2)c([N+](=O)[O-])c1	FLuc modulator inconclusive (no result: SMN2 splice up, Luc counter)
Clc1ccc(Cl)c(SCCCN2CCNCC2)c1	none (no result: FLuc modulator, Rab9 promoter act, ELG1 genotoxic, NPC1 promoter act)
Cc1cccc(C(=O)Nc2ccn(C)n2)c1	FLuc modulator inconclusive, Rab9 promoter act 2.51µM, ELG1 genotoxic inconclusive, NPC1 promoter act inconclusive (no result: SMN2 splice up, Luc counter)
Cc1cc(OCC(=O)N(C)Cc2ccccc2)ccc1Br	FLuc modulator 17µM, Rab9 promoter act inconclusive, NPC1 promoter act inconclusive (no result: SMN2 splice up, Luc counter)
CCOc1ccccc1Oc1nc(C)nc2c1oc1ccccc12	none (no result: SMN2 splice up, Rab9 promoter act, ELG1 genotoxic, Luc counter, NPC1 promoter act)
O=C(CNC(=O)c1ccc(-c2ccccc2)cc1)OCc1ccc(Br)cc1	FLuc modulator 21µM, SMN2 splice up 3.5µM
CC(=O)c1ccc(NC(=S)NC2CCCC(C)C2C)cc1 (stereo not drawn)	FLuc modulator inconclusive
CCOC(=O)c1ccccc1NC(=O)c1cc2ccccc2o1	FLuc modulator inconclusive, Rab9 promoter act inconclusive (no result: SMN2 splice up, Luc counter)
Cc1ccc2nc(-c3ccc(Br)o3)oc(=O)c2c1	FLuc modulator 2.4µM
CCN(CC)CCCNC(=O)c1cnc(SC)nc1-c1ccccc1	none (no result: SMN2 splice up, Rab9 promoter act, ELG1 genotoxic, Luc counter, NPC1 promoter act)
CC(=O)Nc1sc(N/N=C/c2ccc(N(C)C)cc2)nc1-c1ccc(C)cc1	FLuc modulator 6.7µM, ELG1 genotoxic inconclusive (no result: SMN2 splice up, Luc counter)
Cc1cccc(NS(=O)(=O)c2nnc(NC(=O)C3CCCCC3)s2)c1	FLuc modulator 6.75µM! (no result: SMN2 splice up, Luc counter)
Cc1cc(OCC(=O)N(C)Cc2ccccc2)ccc1Cl	FLuc modulator 15µM, Rab9 promoter act 4.5µM, NPC1 promoter act inconclusive (no result: SMN2 splice up, Luc counter)
CC1=C/C(=C(/c2cc(C)c(O)c(Br)c2)c2ccccc2S(=O)(=O)O)C=C(Br)C1=O	FLuc modulator 15µM (no result: SMN2 splice up, Luc counter)
Nc1ccc(NC(=O)c2ccc(C(=O)Nc3ccc(N)cc3)cc2)cc1	none (no result: SMN2 splice up, Luc counter)
Cc1c(Nc2nc(-c3cccc([N+](=O)[O-])c3)cs2)c(=O)n(-c2ccccc2)n1C	none (no result: SMN2 splice up)
